According to the supplement of paper PMC3334620:
Over roughly 33,000 sequences, “E-score (-0.5 to 0.5)” has its median near -0.036; the highest 2% begin near 0.37. What follows is part of a selection rich in the highest values, with near analogues and random picks from the rest.

target: T1, Yer064c (UniProt P40041); experiment: PBM E-score (8-mer binding enrichment) (E-score (-0.5 to 0.5)); higher = stronger / more preferred TF binding; conditions: protein concentration: 200 nM; construct: GST-full length
T1 sequence: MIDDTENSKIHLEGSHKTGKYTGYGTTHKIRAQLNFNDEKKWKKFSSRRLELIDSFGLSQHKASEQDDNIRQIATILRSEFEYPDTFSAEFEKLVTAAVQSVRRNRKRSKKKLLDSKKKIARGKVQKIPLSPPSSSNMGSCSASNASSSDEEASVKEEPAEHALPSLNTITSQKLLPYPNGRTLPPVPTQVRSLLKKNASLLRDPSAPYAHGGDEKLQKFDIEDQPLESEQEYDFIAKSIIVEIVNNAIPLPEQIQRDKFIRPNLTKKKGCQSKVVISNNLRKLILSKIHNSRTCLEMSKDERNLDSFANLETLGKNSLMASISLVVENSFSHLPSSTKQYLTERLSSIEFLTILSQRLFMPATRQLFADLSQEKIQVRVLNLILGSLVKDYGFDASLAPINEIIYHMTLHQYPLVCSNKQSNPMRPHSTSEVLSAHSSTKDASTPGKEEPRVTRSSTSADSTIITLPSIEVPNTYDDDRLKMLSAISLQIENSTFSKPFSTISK
Procedure, shortened: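 The E-score, a modified Wilcoxon-Mann-Whitney statistic, was computed by the Universal PBM Analysis Suite for every ungapped eight-base word pooled with its reverse complement. Scans behind it were normalised with masliner after bound GST-tagged yeast transcription factors were detected with fluorescent anti-GST. The proteins, at about 100-200 nM, had been applied to universal all-10-mer Agilent arrays made double-stranded by primer extension.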

Sequence	PBM E-score
AGTCCTAA	0.366
CGAGTCAC	0.477
GACGACGC	-0.226
CAATAGTA	-0.0839
GCAACTGC	-0.0982
CTGCGGAC	-0.0565
AGCCATTC	0.0873
ACTTACAT	-0.0151
AATCACCA	0.374
TGTCATAA	0.0821
CCCGCTGC	-0.00295
AGAAGCAG	-0.1
ACGAGTCC	0.289
ACAATCTC	-0.108
ATTCAATC	0.308
AAGAATAG	0.0215
ACTATGAC	0.372
GGGTCGAA	0.0364
ACTCACTA	0.346
TGATTCCA	0.398
CCAAGCTC	-0.22
CATCACCC	-0.0525
ACGGAGTA	-0.0195
ACTCATCT	0.401
AATTCATA	0.0256

Sequence	PBM E-score
CCTCAGCA	-0.202
AGATGACC	0.136
CAAGACTG	0.175
GTCGGCGA	0.141
AAGGAGTC	0.412
CATGATCC	0.0741
AGTCGTCC	0.364
AGTCAATG	0.377
GGAACCAA	-0.106
AGTGACCG	-0.22
ATTTTGCG	0.00719
AAAACTAA	0.134
AGGATGTC	0.00214
GTTACTTA	0.163
ACCGAACT	-0.0318
GCGATAAC	-0.135
AAGGATCC	-0.15
CGACTCGC	0.361
AGCTGACG	-0.134
GACTCTGC	0.376
CTAGTAAG	0.0365
GAAGACGC	-0.193
AGATTTAA	0.2
AGAATCCC	0.0788
TACTAGTA	0.216

Sequence	PBM E-score
GCTAAAAA	0.0668
TACTAAAA	-0.00832
ACGATTAG	0.152
TACTACGA	0.181
AGAGTCAT	0.492
ACGCATAC	-0.135
AACTATTA	-0.00806
CTCGAGTC	0.37
CTCACTCC	0.0635
AGACGACC	-0.0204
GTGACTAA	0.488
AAAATAAC	0.0567
AGTCGTTG	0.326
CTGGCTAA	0.23
CCAGATGC	0.0961
CATTCTAC	-0.179
AGTAGTCA	0.478
ACGAGCGA	-0.0924
AAATGAAG	0.0192
AAGTCGCC	0.222
GCTTGCCC	-0.427
GGAGGACC	-0.37
AAATGATC	0.121
CGAGGGAA	-0.0997
AGTCGTGG	0.373

Sequence	PBM E-score
AATCAAGT	0.268
ACTCATAT	0.368
ACTCAGAT	0.339
AAATCATT	0.359
CGTAGTCA	0.483
GGTGATTA	0.447
CCTGTGCA	-0.146
TAGAATCA	0.362
GGGAGTTA	-0.0443
AACTACAC	0.0443
CCCAAGCC	-0.171
CGTGACGC	-0.00579
TATAGTGA	0.134
AGTTTAGG	0.0907
ATCAGTCG	0.296
CCCCAGGC	-0.41
GCGTCACA	-0.13
AGTCAGCA	0.455
TACGGCGA	-0.108
GCGATTGA	0.145
ATATCATA	0.00064
AGATTGAT	0.0609
AACGGCTT	-0.309
CGTCGCAG	-0.031
AAGACTCC	0.387

Sequence	PBM E-score
CCTCACTC	-0.077
GACTCACA	0.472
CCGATTAC	-0.132
ATTGACCA	-0.0765
AGTCACCC	0.479
CGTCAGCC	-0.135
ATTGACGA	0.188
ATTAGTGA	0.219
AACGAGTA	0.171
ATCAAATC	0.21
GGACTAAC	0.367
CCGACTAA	0.358
ATTGACAA	0.0616
GACTATTA	0.379
ACACACTG	0.0265
GTGACTGA	0.447
CCATTACG	-0.038
CAATCAGG	0.218
AGGAGTGA	0.105
CCCTCCCA	-0.298
AAGAGTCT	0.355
ACGCGACA	-0.128
AACTCCAA	0.0471
AGACTTAA	0.195
ATTGAATG	0.167

Sequence	PBM E-score
ACACTCAT	0.25
GAACTGAC	-0.0132
ACAGTCTC	0.146
AGATCTCA	0.0373
AAGGTAGA	-0.209
CCCAGAGG	-0.276
AGGTGACT	0.484
TACTAACA	0.0931
AGAATCAT	0.44
CTAATCAG	0.286
GGCTCACA	0.13
GTAAGGTA	0.00781
ATCGAGCA	-0.149
GCCCTTAA	-0.185
AGGGATAG	-0.255
TCAGCGAA	0.186
CTTCATAC	-0.00264
AGTCATGG	0.479
TGATTTAA	0.407
AAATCATG	0.385
ATATTGGC	-0.228
AGTAGTCG	0.381
CTAAACTA	0.0923
CCGGCTGA	0.165
AACCGCTA	-0.169

Sequence	PBM E-score
CCGCGTTC	-0.274
CACTCGAA	0.212
GAATCAGA	0.402
CCTAAGTC	0.276
CACTATTA	0.0522
CGGAATCA	0.392
ACTCAGCG	0.269
AACAGTCA	0.384
AGGTCACG	-0.143
AACCGTAC	-0.0826
AATGTGAC	0.203
CAGAATCA	0.349
GACGGTAA	-0.284
GCTCACCC	-0.0459
CTTGACTC	0.463
CGACTCCA	0.378
AATCATGG	0.42
ATTAGTAC	0.205
TAATATTA	0.207
GCTGTAGA	-0.0534
CACTCATA	0.259
ATTACTCG	0.202
CTTTAGAC	0.108
GAGTCTCA	0.411
CTTACTCC	0.128

Sequence	PBM E-score
TGGCTAAA	0.306
CCGAGTCC	0.195
AACTATAA	0.0773
ACCGCGGG	0.0814
AATCATAA	0.418
CGGTCATC	-0.108
ATATCCAC	-0.0172
AGTCTTAG	0.408
ATCAATCG	0.193
ACTCTTAT	0.241
TATTAACA	0.0799
GTGCGGCA	-0.143
GGGTCACA	0.00589
CACTACAC	-0.0592
AACGAGAC	0.0315
CTCAATCA	0.402
GTACTCAC	0.387
CGGCGATC	-0.0422
CCTCACCG	-0.033
AGAAGACC	-0.209
CCTGGAAG	-0.1
ATTCACGC	0.132
AATCAACG	0.308
AGTCATTG	0.475
CGTGACAA	-0.253

Sequence	PBM E-score
CGTCATCA	-0.004
GACTTTAC	0.234
ATGACAAG	0.0335
CGCGAGTA	0.0526
CAGAGTCA	0.469
ATACTCTC	0.00838
ACGACTAT	0.401
CCCTTTTA	-0.0873
AGTCACAG	0.467
ATTGAGTC	0.479
ACACGACA	0.106
ATCCGGGA	-0.104
GTTAATTA	0.0895
ATGGGCGA	0.0478
GTCTTGTA	0.0119
GAGAGTCC	0.256
CATCACTC	0.0183
CACGACAC	-0.043
GGGCGCAC	-0.321
GACCCTGC	-0.262
GACTATCA	0.394
CTATAGTC	0.37
CAGAGTCC	0.212
CATGGCCG	-0.31
TGACTAAA	0.484

Sequence	PBM E-score
AACTCGAA	-0.0714
GGTCACAA	0.0763
CATCATCA	0.161
GCTCATAA	0.136
GCCAATAC	-0.222
CCTGACAC	0.023
CACGAGTG	-0.125
AAAACAGG	-0.126
CCCATTAA	-0.0295
CCTGACGC	-0.133
CTTTAGTC	0.416
CGTCTCCC	-0.223
ATGACTTC	0.469
CTTCCGCC	-0.183
AAGTCAAG	0.283
CCGTACGA	-0.0292
ATGATTTA	0.415
AGGTCGTA	0.0488
GAACTCAA	0.145
AGGACTTA	0.234
GTACTTAA	0.123
AATTGTAG	0.13
TGACTGCA	0.404
CAGTGGTC	0.0376
GACTCGAC	0.391

Sequence	PBM E-score
CTTAGTAA	0.161
AATCACAA	0.362
AACGCTCA	-0.103
TATTCAGA	0.0473
GGGACTAC	0.228
CGTACGTC	-0.241
GACAGTCA	0.409
ATTCATGC	0.137
ACAGAGTC	0.37
AGTACTCG	0.261
TCTAATAA	0.115
GCTACCAA	-0.00248
CGGACTGA	0.178
AATGCGTA	0.00743
CATTAGAC	0.0825
CATATTGG	-0.027
AATCACGA	0.347
CGGAGTTA	-0.0037
AGTCGTAA	0.378
AGATAGGA	-0.126
GAGTCTGC	0.312
CGCTGCTC	-0.243
TCTGGACA	-0.266
ACCCTGAC	0.158
GTCAGTGA	0.31

Sequence	PBM E-score
CATGAATC	0.423
ATTCATTG	0.214
CCCCACCC	-0.0582
CTCAGATA	0.268
ATCGTCAC	-0.00908
AACGTATT	-0.12
GAGAAGCC	-0.201
ACTGTGAC	0.397
GGTCACAC	-0.00398
AACGACTT	0.177
GGAAGCCC	-0.374
AATCCGGG	-0.239
ATAGGATG	0.0522
AGTTAGTA	0.196
AACGGAAC	-0.134
AACTGTTA	0.0274
AATCATCT	0.453
AAAGACTG	0.157
AGGACTAG	0.275
CAGACCGC	-0.0824
CACTCTAA	0.149
AGTCGCAC	0.353
CTCTTTGC	-0.0733
TGATTGAA	0.333
CCATCATC	-0.01

Sequence	PBM E-score
AATGAGGA	-0.00162
AAGCACCG	-0.164
AATACCAA	-0.0127
CAGTCGCC	0.254
CTTTCCCC	-0.153
AAGGCTGT	-0.161
AACTAAGC	0.0808
ATAGGACG	-0.178
ATGAAATA	-0.0533
ACCACGGG	-0.0993
CAGACGAC	0.137
ACTCACCC	0.401
AGACCAGG	-0.166
ATAAAAAA	0.112
AAATTTCC	-0.0423
CAAGTCAC	0.36
ACGACGAA	0.139
ATCGATAG	0.0388
CCCTCTGC	-0.226
ATTAATCC	0.256
CTGCTAAA	-0.141
AAGTGCAG	0.0456
CCGCCTGC	0.00718
CTGACCAG	-0.0138
GTAGTAAC	0.0921

Sequence	PBM E-score
AGTCATTA	0.487
ATTCATTA	0.21
ACTCACAT	0.35
AGTGAGTC	0.474
ACAGCCTA	-0.0814
CATTCAAA	-0.0755
AGTCACGG	0.469
ACTCATCA	0.412
GAAGCCTA	-0.143
AAGTAGTG	-0.157
ACGTCACT	-0.0404
ACGTGACA	-0.138
ACTCAGAG	0.302
AATCATGT	0.453
AAGACTCT	0.425
CGGGTGCC	-0.315
GAGACCAA	-0.0383
AGCGGATG	-0.0548
CAAACAGA	0.0255
